Mot1-301 SUMO = SUMOylation pathway inhibition by Mot1-301 growth rescue. S. cerevisiae Mot1-301 growth rescue, ATP luminescence, 38.5C; percent above DMSO median, 100 means doubled. growth rescue, % at 18.8 µM. 320,000 tested, 1% active;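 active = every valid replicate shows activation above 250% relative to neutral control wells; inactive = the rest, any valid replicate at or below 250%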;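 note: OY570 slx delta 5 strain wells were the positive control but not used for scaling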
HGIII-sPLA2 inh = Blocks human group III sPLA2 activity. Q9NZ20. QFRET BODIPY PC-A2 liposome hydrolysis, fluorescence. inhibition, % at 12.2 µM. 370,000 tested, 0.56% active;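 active = inhibition above mean plus 3 SD of compounds lying within the high and low control bounds, cut at about 19% in these data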;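 note: 0% = median of test compound wells and 100% = no enzyme DMSO wells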
Target sequence (Q9NZ20 whole entry, looked up): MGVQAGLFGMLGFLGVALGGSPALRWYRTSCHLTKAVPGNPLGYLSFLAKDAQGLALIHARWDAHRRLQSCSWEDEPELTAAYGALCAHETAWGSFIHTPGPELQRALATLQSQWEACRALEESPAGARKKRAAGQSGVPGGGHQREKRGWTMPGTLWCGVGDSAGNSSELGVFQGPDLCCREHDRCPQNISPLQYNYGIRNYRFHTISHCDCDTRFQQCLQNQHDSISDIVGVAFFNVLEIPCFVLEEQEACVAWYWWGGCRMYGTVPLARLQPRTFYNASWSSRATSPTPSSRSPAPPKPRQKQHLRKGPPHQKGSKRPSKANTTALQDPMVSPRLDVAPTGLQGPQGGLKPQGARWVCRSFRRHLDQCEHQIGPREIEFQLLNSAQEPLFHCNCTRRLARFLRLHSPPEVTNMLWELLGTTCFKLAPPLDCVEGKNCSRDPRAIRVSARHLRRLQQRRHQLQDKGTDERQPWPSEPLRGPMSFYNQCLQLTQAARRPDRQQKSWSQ
Efflux pump inh = blocks antifungal efflux pumps in multiplex yeast assay. 330,000 tested, 0.44% active. inhibition, % at 10 µM. AID 485275. S. cerevisiae Candida pump triplex, Nile Red efflux;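 active = plate passing quality check with inhibition over a set limit, or well fluorescence over plate mean plus 4 SD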;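 note: Nile Red retained in pooled yeast measured as flow cytometry median fluorescence; 0% = buffer negative control and 100% = Enniatin B positive control; higher means more Nile Red kept so more efflux inhibition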
SKN-1 inh = blocks SKN-1 activity in C. elegans; C. elegans VP596 Pgst-4::GFP/RFP ratio, acrylamide-induced, 24 h; inhibition, % at 21.8 µM; 360,000 tested, 0.49% active;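 active = interference check ratio from 0.5 to 1.5 plus GFP to RFP signal ratio inhibition reaching or exceeding a fixed threshold, cut at about 30% in these data, passing the limit was not always enough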
Mot1 SUMO dose = SUMO pathway inhibitors in yeast Mot1-301 growth. shares compounds with Mot1-301 SUMO. S. cerevisiae Mot1-301 galactose growth, ATP luminescence, 24 h; -100 = growth of slx-deleted rescue strain. growth activity, percent, % at 42 µM. 2,300 tested, under 10 active. AID 493004;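 active = Signal drops as the depositor expects, and the fitted half-maximal dose is no more than ten times the top valid tested dose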;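 note: more negative values mean stronger growth rescue toward the control strain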
Yeast cmpd fluor = compound fluorescence in yeast efflux pump counter-screen; shares compounds with Efflux pump inh; S. cerevisiae AD/pABC3, flow cytometry; fluorescence ratio to DMSO, % at 10 µM; 1,700 tested, 4% active; AID 588517;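 active = fluorescence ratio to DMSO above its plate's cutoff, the plate mean ratio plus 5 SD, cut at about 210% in these data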;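 note: unstained yeast with no Nile Red so the signal is compound autofluorescence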
CaMdr1 efflux inh = inhibitors of Candida albicans Mdr1 efflux pump; shares compounds with Efflux pump inh; 1,700 tested, 1% active; S. cerevisiae AD/CaMDR1, Nile Red efflux, flow cytometry; AID 588518; inhibition, % at 10 µM; in the data active = inhibition above about 26%;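 note: 0% = DMSO vehicle and 100% = reference inhibitor; higher means more Nile Red retained so more efflux inhibition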
CaCdr2 efflux inh = blocks the Candida albicans Cdr2 efflux pump in yeast; 1,700 tested, 4% active; S. cerevisiae AD/CaCDR2, Nile Red retention, flow cytometry; AID 588520; shares compounds with Efflux pump inh; Nile Red retention ratio vs DMSO, % at 10 µM; in the data active = Nile Red retention ratio vs DMSO above about 190%;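 note: higher ratio means more blocking of Cdr2 efflux of the dye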
CaCdr1 efflux inh = inhibitors of Candida albicans Cdr1 efflux pump. 1,700 tested, 1% active. S. cerevisiae AD/CaCDR1, Nile Red efflux, flow cytometry. inhibition, % at 10 µM. shares compounds with Efflux pump inh;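 active = inhibition above the screen-wide mean plus twice its standard deviation, cut at about 32% in these data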
hGIII sPLA2 conf = human GIII-sPLA2 inhibition, confirmation; shares compounds with HGIII-sPLA2 inh; recombinant hGIII-sPLA2, BODIPY PC-A2 QFRET fluorescence; inhibition, % at 12.2 µM; 2,000 tested, 34% active; AID 743280;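 active = mean inhibition across triplicates above the hit cutoff set in the earlier primary screen, cut at about 19% in these data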;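 note: 0% = enzyme with DMSO and 100% = DMSO wells lacking enzyme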
535nm interf = 535nm fluorescence interference, HGIII-sPLA2 counter-screen | inhibition, % at 12.2 µM | BODIPY FL product fluorescence interference, QFRET | shares compounds with HGIII-sPLA2 inh | 2,000 tested, 8.5% active;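 active = average inhibition above the solvent-only control mean plus 3 SD, cut at about 6% in these data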;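 note: 0% = DMSO with substrate plus product and 100% = DMSO with substrate alone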
Active calls of the source: *; . = no result shown; + = active, no number. Rows were chosen to be rich in hits. Some 2.2% of all compounds tested hit in one or more screens of this group.

SMILES | Mot1-301 SUMO | HGIII-sPLA2 inh | Efflux pump inh | SKN-1 inh | Mot1 SUMO dose | others
CCOC(=O)c1oc2c(c1C)C(=O)CCC2 | 933.6* | 10.0 | 6.7* | -5.3 | 0.3 | Yeast cmpd fluor=97.0;CaMdr1 efflux inh=-0.3;CaCdr2 efflux inh=84.5;CaCdr1 efflux inh=-0.3
Cc1nn(-c2ccccc2)c(N)c1N=Nc1cccc(S(=O)(=O)N2CCOCC2)c1 | 386.7* | 6.3 | 0.0 | 13.5 | -0.9
Cc1ccc(Sc2cnccc2C#N)cc1 | 618.3* | 1.6 | 0.1 | 14.0 | 1.8
COc1cccc(-c2sc3ccccc3c2-c2ccc(OCCN3CCCCC3)cc2)c1 | 162.4 | . | 0.0 | -7.0 | .
Cc1cccc(C(=O)NCC(=O)N2CCN(c3ccc(Cl)cc3)CC2)c1 | 367.6* | 6.6 | 0.3 | 3.3 | 0.3
CN1CCN(C(=O)c2ccc(Cc3cn(C)c4ccccc34)nc2)CC1 | . | 0.0 | . | 8.7 | .
COCCN1C(=O)N[C@@H](c2ccccc2)[C@H](C(=O)OC)[C@H]1C | 8.7 | 5.0 | -0.2 | -5.4 | .
COC(=O)[C@]12C[C@H](CC(=O)NCC3CCCCC3)C(=O)N(Cc3ccc4c(c3)OCO4)C1=C[C@H](COCc1ccccc1)O[C@@H]2C | . | -8.6 | . | . | .
O=C(Cc1ccc(Cl)cc1)NC(=S)Nc1ccccc1N1CCOCC1 | 814.7* | -17.5 | 1.4* | 6.6 | -0.1 | Yeast cmpd fluor=112.2;CaMdr1 efflux inh=-0.1;CaCdr2 efflux inh=101.7;CaCdr1 efflux inh=0.0
NC(=O)[C@@H]1CCCN1C(=O)[C@H](CCc1ccccc1)NC(=O)[C@H]1O[C@@H](n2cnc3c(N)ncnc32)[C@H](O)[C@@H]1O | . | 5.0 | . | . | .
CCN(CC)S(=O)(=O)c1ccc(NC(=O)C(C)N(c2ccccc2)S(C)(=O)=O)cc1 (configuration not stated) | + | -40.3 | -0.2 | -11.4 | 0.3
O=C(NCC1CCCO1)C1CC(c2ccc(Cl)c(Cl)c2)=NO1 (configuration not stated) | 869.9* | -2.5 | 0.0 | 7.4 | 0.2
CCCS(=O)(=O)NC(=O)C1(C)CCN(C(=O)c2ccc3ccccc3c2)C1 (configuration not stated) | . | . | . | 20.6 | .
C=CCNC(=O)NC(=O)COC(=O)/C(C#N)=C/c1cc(C)n(CC(C)C)c1C | + | -1.0 | 2.4* | -8.8 | 1.0 | Yeast cmpd fluor=100.0;CaMdr1 efflux inh=-0.4;CaCdr2 efflux inh=102.2;CaCdr1 efflux inh=0.0
O=C(COc1ccc(F)cc1Cl)N(Cc1nnc(-c2ccccc2Cl)o1)C1CC1 | 509.6* | -4.3 | 3.5 | -11.1 | 0.1
COc1ccc(-c2nc(NC(=O)CCNC(=O)c3ccco3)sc2C)cc1 | 368.0* | -4.5 | -0.1 | 7.5 | 0.3
Cc1nn(-c2ccccc2)c(N)c1C(O)(C(F)(F)F)C(F)(F)F | 23.2 | -5.0 | 2.2 | 5.9 | .
CC1Oc2ccccc2N(CC(=O)c2ccccc2)C1=O (configuration not stated) | -1.2 | . | -0.6 | -0.3 | .
COc1cccc(-c2nn(-c3ccccc3)cc2/C=C(/NC(=O)c2ccccc2)C(=O)O)c1 | 914.9* | -22.9 | 0.2 | -5.2 | 0.0
N#CC1=C(N)Oc2c(ccc3ccccc23)C1c1cccs1 (configuration not stated) | 508.2* | . | -0.1 | . | 0.7
c1ccc2c(c1)OCCOCCOc1ccccc1OCCOCCO2 | 734.9* | 6.3 | 0.0 | 6.5 | 0.8
O=C(C1CCCN1S(=O)(=O)c1ccc(Br)s1)N1CCN(c2ccccc2)CC1 (configuration not stated) | . | 1.6 | . | . | .
C[C@@H]1ON(C)[C@H]2C[C@H]3c4[nH]c5c(-c6cccc(Cl)c6)cccc5c4CCN3C(=O)[C@@H]12 | . | 1.1 | . | . | .
COc1ccc(NC(=O)CSc2nnc(-c3ccccn3)n2-c2ccccc2)cc1OC | 475.4* | 2.1 | 0.2 | 15.1 | 0.4
Cc1ccccc1NC(=S)NCc1ccc2c(c1)cc(C)n2C | 108.8 | 10.1 | -0.1 | 23.6 | .
SMILES | Mot1-301 SUMO | HGIII-sPLA2 inh | Efflux pump inh | SKN-1 inh | Mot1 SUMO dose | others
O=C(c1cc(Br)cc(Br)c1)N1CCC(Oc2cccnc2)CC1 | . | -3.1 | . | . | .
COc1ccc(C(=O)NC(NC(=O)c2ccc(OC)c(OC)c2)c2ccccc2F)cc1OC | 1.8 | 1.5 | 0.0 | -2.4 | .
COCCN(C(=O)CCC(=O)Nc1cc(C)on1)C(C(=O)NC(C)(C)C)c1ccc(OC)cc1 (configuration not stated) | -4.5 | 6.8 | 0.4 | 22.7 | . | Yeast cmpd fluor=98.6;CaMdr1 efflux inh=-0.1;CaCdr2 efflux inh=107.8;CaCdr1 efflux inh=-0.1
ClC1(Cl)CC1Cn1cnc2ccccc21 (configuration not stated) | 6.3 | -1.5 | 0.5 | 17.9 | .
CCOc1ccc(NC(=O)Nc2ccc3nsnc3c2)cc1 | + | -5.9 | -0.1 | -2.7 | 0.6
C/C=C(\C)C(=O)OC1c2c(ccc3ccc(=O)oc23)OC(C)(C)C1OC(C)=O (configuration not stated) | 170.9 | -6.3 | 0.1 | 10.2 | .
Cc1onc(-c2ccccc2)c1C(=O)N1CCN(C(=O)C(=O)c2cccc(C(F)(F)F)c2)CC1 | . | -7.3 | . | . | .
CCCCn1c(/C=N/Nc2nc3ccccc3[nH]2)nc2ccccc21 | 418.1* | 35.4* | -0.3 | 3.8 | -0.3 | hGIII sPLA2 conf=31.1*;535nm interf=-18.3
O=C(NC(=S)Nc1ccc2[nH]c(=O)[nH]c2c1)c1ccccc1F | 5.8 | 10.2 | 0.4 | -2.9 | . | Yeast cmpd fluor=105.0;CaMdr1 efflux inh=-0.2;CaCdr2 efflux inh=93.0;CaCdr1 efflux inh=0.1
Cc1ccc(NC(=O)CN2CCN(CCN=CC3=C(O)CC(C)(C)CC3=O)CC2)cc1 | 984.7* | 6.3 | -0.1 | -17.3 | 0.7
COc1ccc(NC(=O)CN(C)C(=O)/C=C/c2cn(-c3ccccc3)nc2-c2ccc(C)cc2)cc1 | 514.9* | -24.1 | 0.5* | -11.4 | -0.3 | Yeast cmpd fluor=91.0;CaMdr1 efflux inh=-0.4;CaCdr2 efflux inh=112.4;CaCdr1 efflux inh=-0.1
Cn1c(SCC(=O)N/N=C/c2ccc([N+](=O)[O-])s2)nnc1-c1ccc(Cl)cc1 | 957.8* | -3.5 | 15.8* | -8.8 | 0.3 | Yeast cmpd fluor=111.2;CaMdr1 efflux inh=-0.3;CaCdr2 efflux inh=126.7;CaCdr1 efflux inh=0.2
